Over roughly 8,300 sequences, “log2 fold change of degron read counts, EGFP-low vs EGFP+ sorted cells (limma voom), compound-induced degradation” has its median near -1.1; the highest 2% begin near 3.2. What follows is part of a selection rich in the highest values, with near analogues and random picks from the rest.
Molecular target: T1, CRBN, Q96SW2
T1 chain: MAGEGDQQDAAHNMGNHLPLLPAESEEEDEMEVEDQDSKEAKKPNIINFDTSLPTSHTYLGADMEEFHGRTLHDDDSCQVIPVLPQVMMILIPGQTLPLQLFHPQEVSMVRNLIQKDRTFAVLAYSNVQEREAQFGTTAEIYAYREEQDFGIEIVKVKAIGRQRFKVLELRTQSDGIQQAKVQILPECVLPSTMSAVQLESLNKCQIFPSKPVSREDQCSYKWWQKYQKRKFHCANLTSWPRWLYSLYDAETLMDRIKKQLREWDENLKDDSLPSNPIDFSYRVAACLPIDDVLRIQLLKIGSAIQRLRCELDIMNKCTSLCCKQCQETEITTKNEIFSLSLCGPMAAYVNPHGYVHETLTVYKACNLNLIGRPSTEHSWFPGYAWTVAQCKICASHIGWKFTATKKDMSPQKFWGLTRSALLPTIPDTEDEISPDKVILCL
Experiment: log2 fold change of degron read counts, EGFP-low vs EGFP+ sorted cells (limma voom), compound-induced degradation; higher = more compound-induced degradation of the degron-EGFP fusion; degrons are variants of IKZF1/3 zinc finger 2; compound dose not given here
Conditions: Jurkat, 18 h

[1] = compound: compound 19 (5-tert-butyl-thalidomide)
[2] = compound: compound 22 (5-morpholino-thalidomide)
[3] = compound: compound 33 (diphenyl IMiD analogue)
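Also: pooled lentiviral library of zinc finger degron-EGFP fusions in mCherry-positive Jurkat cells, FACS-sorted after compound exposure, with degron abundance counted by next-generation sequencing.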

## FWCEICGHWFTQKGNLLRHIKL [46F_47W_49E_50I_52G_53H_54W_55F_67L_, Q9UKT9]
[1]
  log2 fold change of degron read counts: -1.25
[2]
  log2 fold change of degron read counts: -1.77
[3]
  log2 fold change of degron read counts: -1.42
compound: thalidomide
  log2 fold change of degron read counts: -1.28

## FVCEICGAWFTQKGNLLRHIKL [46F_47V_49E_50I_52G_53A_54W_55F_67L_, Q9UKT9]
[1]
  log2 fold change of degron read counts: -1.2
[2]
  log2 fold change of degron read counts: -0.828
[3]
  log2 fold change of degron read counts: 0.741
compound: thalidomide
  log2 fold change of degron read counts: 0.583

## FSCNICGASFTQKGNLLRHIKL [46F_47S_49N_50I_52G_53A_54S_55F_67L_, Q9UKT9]
[1]
  log2 fold change of degron read counts: 1.66
[2]
  log2 fold change of degron read counts: 1.77
[3]
  log2 fold change of degron read counts: 1.15
compound: thalidomide
  log2 fold change of degron read counts: 0.544

## FCCPQCGAMFTQKGNLLRHIKL [46F_47C_49P_50Q_52G_53A_54M_55F_67L_, Q9UKT9]
[1]
  log2 fold change of degron read counts: -1.18
[2]
  log2 fold change of degron read counts: -1.69
[3]
  log2 fold change of degron read counts: 0.335
compound: thalidomide
  log2 fold change of degron read counts: -0.935

## LYCNQCGFVCTQKGNLLRHIKL [46L_47Y_49N_50Q_52G_53F_54V_55C_67L_, Q9UKT9]
[1]
  log2 fold change of degron read counts: -0.977
[2]
  log2 fold change of degron read counts: -0.96
[3]
  log2 fold change of degron read counts: -1.36
compound: thalidomide
  log2 fold change of degron read counts: -1.76

## FHCNQCGAVFTQKGNLLRHIKL [46F_47H_49N_50Q_52G_53A_54V_55F_67L_, Q9UKT9]
[1]
  log2 fold change of degron read counts: -1.89
[2]
  log2 fold change of degron read counts: -2.19
[3]
  log2 fold change of degron read counts: -1.71
compound: thalidomide
  log2 fold change of degron read counts: -2

## FDCNVCGATFTQKGNLLRHIKL [46F_47D_49N_50V_52G_53A_54T_55F_67L_, Q9UKT9]
[1]
  log2 fold change of degron read counts: -1.91
[2]
  log2 fold change of degron read counts: -2.32
[3]
  log2 fold change of degron read counts: -1.24
compound: thalidomide
  log2 fold change of degron read counts: -1.1

## FECPICGHYFTQKGNLLRHIKL [46F_47E_49P_50I_52G_53H_54Y_55F_67L_, Q9UKT9]
[1]
  log2 fold change of degron read counts: -2.41
[2]
  log2 fold change of degron read counts: -2.69
[3]
  log2 fold change of degron read counts: -1.81
compound: thalidomide
  log2 fold change of degron read counts: -1.2

## FECDVCGAWFTQKGNLLRHIKL [46F_47E_49D_50V_52G_53A_54W_55F_67L_, Q9UKT9]
[1]
  log2 fold change of degron read counts: -3.45
[2]
  log2 fold change of degron read counts: -3.71
[3]
  log2 fold change of degron read counts: -2.2
compound: thalidomide
  log2 fold change of degron read counts: -2.52

## FYCNICGAAFTQKGNLLRHIKL [46F_47Y_49N_50I_52G_53A_54A_55F_67L_, Q9UKT9]
[1]
  log2 fold change of degron read counts: 2.66
[2]
  log2 fold change of degron read counts: 2.97
[3]
  log2 fold change of degron read counts: 1.81
compound: thalidomide
  log2 fold change of degron read counts: -0.259

## FRCNICGAAFTQKGNLLRHIKL [46F_47R_49N_50I_52G_53A_54A_55F_67L_, Q9UKT9]
[1]
  log2 fold change of degron read counts: 1.09
[2]
  log2 fold change of degron read counts: 1.5
[3]
  log2 fold change of degron read counts: 1.96
compound: thalidomide
  log2 fold change of degron read counts: 1.32

## FACNICGAAFTQKGNLLRHIKL [46F_47A_49N_50I_52G_53A_54A_55F_67L_, Q9UKT9]
[1]
  log2 fold change of degron read counts: 2.77
[2]
  log2 fold change of degron read counts: 2.64
[3]
  log2 fold change of degron read counts: 0.592
compound: thalidomide
  log2 fold change of degron read counts: 0.334

## FWCNICGAAFTQKGNLLRHIKL [46F_47W_49N_50I_52G_53A_54A_55F_67L_, Q9UKT9]
[1]
  log2 fold change of degron read counts: 2.29
[2]
  log2 fold change of degron read counts: 3.32
[3]
  log2 fold change of degron read counts: 1.66
compound: thalidomide
  log2 fold change of degron read counts: 0.348

## FECNICGAAFTQKGNLLRHIKL [46F_47E_49N_50I_52G_53A_54A_55F_67L_, Q9UKT9]
[1]
  log2 fold change of degron read counts: 0.374
[2]
  log2 fold change of degron read counts: -0.891
[3]
  log2 fold change of degron read counts: 1.05
compound: thalidomide
  log2 fold change of degron read counts: 2.1

## FQCNICGAAFTQKGNLLRHIKL [46F_47Q_49N_50I_52G_53A_54A_55F_67L_, Q9UKT9]
[1]
  log2 fold change of degron read counts: 1.01
[2]
  log2 fold change of degron read counts: 2.28
[3]
  log2 fold change of degron read counts: 1.53
compound: thalidomide
  log2 fold change of degron read counts: 3.39

## FCCEQCGANFTQKGNLLRHIKL [46F_47C_49E_50Q_52G_53A_54N_55F_67L_, Q9UKT9]
[1]
  log2 fold change of degron read counts: -1.5
[2]
  log2 fold change of degron read counts: -1.89
[3]
  log2 fold change of degron read counts: -0.599
compound: thalidomide
  log2 fold change of degron read counts: -1.3

## FHCPICGHPFTQKGNLLRHIKL [46F_47H_49P_50I_52G_53H_54P_55F_67L_, Q9UKT9]
[1]
  log2 fold change of degron read counts: 0.356
[2]
  log2 fold change of degron read counts: -0.486
[3]
  log2 fold change of degron read counts: 1.11
compound: thalidomide
  log2 fold change of degron read counts: -0.0778

## LFCEICGFMCTQKGNLLRHIKL [46L_47F_49E_50I_52G_53F_54M_55C_67L_, Q9UKT9]
[1]
  log2 fold change of degron read counts: 3.2
[2]
  log2 fold change of degron read counts: 3.12
[3]
  log2 fold change of degron read counts: 1.56
compound: thalidomide
  log2 fold change of degron read counts: 1.17

From the supplement of paper PMC12645437, “Orthogonal IMiD-Degron Pairs Induce Selective Protein Degradation in Cells” (ACS Chemical Biology, 2025)
